Measured values reported in the supplement of paper PMC6555819.

The sequences below were run on RXRa DBDmut IVT, anti-RXR (DBD mutation: RXRa K156A/R161A, NR concentration 90 nM) (assay: PBM binding z-score (relative to random genomic background probes); higher = stronger binding; sequences stand for … in GC…GCGATTGACAGCGTAGAATGAAGG).
Outline: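 Antibodies against each partner of ligand-free nuclear receptor dimers (one per run) detected binding on custom Agilent 4×180K protein-binding microarrays after 1 h incubation. The double-stranded probes had 34-nt variable regions carrying direct-repeat seeds, single-nucleotide variants, half-site ablations and random human genomic background sequences. Binding z-scores, from regression-normalized fluorescence, use the random background probes as reference.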

Row | Sequence | PBM binding z-score
1 | TATACAGGGTCAAAGGCCAGGGTACGAATGTCGA | 2.73
2 | TCTAGGAGGCCAGAGGGTCACTCAAGAGGTACGG | 0.451
3 | TCATATAGGTATACAGGTGAAAGTCCGTAAGTTA | 1.58
4 | TTACCTAGGTGAGCTGAGGTCGTTGATCCAACTC | 0.055
5 | CGTCCAAGGTCAGCAGGGCAGTGAAAGCGACGTG | 2.63
6 | ACTATTAGTTGAGACGAGGGGAACCGATAGGTTG | 0.612
7 | ATCTCTTGGTAAAGTTCAGTGAAAGATCGATAGA | 2.06
8 | CCTAGCAGGCCAGGGTCACTCATGCATTTCGCTT | 0.745
9 | ATCGAAAGGCCGAGGTGAGTATAGAGAAAGGGAA | -0.863
10 | TCATATAGGAAAACAGGTGAAAGTCCGTAAGTTA | 1.81
11 | TAATATAGGTAAAGGTGAAAGTCGAACGATATGA | -0.417
12 | CCTATTAGTTGACCATAAGGGCAACCGAAGCTCG | 0.655
13 | CGTACTAGGTCAAGGACAGTGAATCTCCGCACGC | 1.21
14 | GCTATTAGTTGAAAGGGCAGCCGAATGATTCTCG | 0.695
15 | GCTAGCAGGCCAATTGGGTCACTCAATGACGGGC | -0.58
16 | CAGCCTATGTCAGGGCCAGTATAGGAGGAACGTT | -0.685
17 | TGAATGAGGATATAAGATCAGGGAACGTTGCAAA | -0.562
18 | ACTAGCTGGCCAAGTTTGGGTCACTCAAACAAAG | -0.366
19 | TCATATAGGTAAACAGGTGAAAGACCGTAAGTTA | 1.32
20 | CGAACGAGGGCATGAATTGATAGCAAATGCCGAT | 2.24
21 | AGAACGAGGGCAATGAGTTGATAGAACGGGTGGC | 2.13
22 | AGTCAAAGTTCATCTAGGTAACGTAAGATATGCT | 4.76
